From PubChem
PINK1 expr mod: A Quantitative High throughput Screen to Identify Chemical Modulators of PINK1 Expression; Potency, µM (series often up to 76.6 µM), for the others: top-dose activation (PINK1 increase), hits mostly activators; PINK1 immunofluorescence, high-content cytometry, 24 h; 410,000 tested, 0.2% active; active = well fitted activation curve with a large enough effect; inconclusive = small, poorly fitted or top-dose-only effect; cell line not stated here; note: potency is the fitted concentration of half-maximal effect; % of control where 0% means no effect; nearly all actives have a fitted effect of over 65% in size
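PINK1 protein, normally rapidly degraded, was detected by immunofluorescence after 24 hour compound treatment of a stable cell line. Titration data (5 concentrations) came from laser-scanning cytometry, with CCCP-treated wells as controls.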
miR-21 reporter: qHTS Assay for Modulators of miRNAs and/orActivators of miR-21. 340,000 tested, under 10 active. Potency, µM (doses to about 38.3 µM), inactives show at the top dose activity change, positive = activation, most hits filed as activators. HeLa miR-21 FLuc reporter, luciferase, 48 h;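 note: % of control where 0% means no effect; miR-21 action dims this reporter so a rising signal means less miR-21 action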
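Compounds were titrated across several concentrations (up to approximately 40 uM) and incubated 48 hours with HeLa miR-21-FLuc reporter cells (miR-21 target sequence downstream of FLuc, endogenous miR-21). Readout was firefly luciferase luminescence after lytic detection reagent.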
Epigenetic reg: Quantitative High-Throughput Screen for Regulators of Epigenetic Control; murine LDR cells, GFP reporter derepression, 30 h; Potency, µM (top dose mostly 53.9 µM), inactives show at the top dose GFP activation, actives largely listed as activators; 280,000 tested, 0.2% active; note: potency is the fitted concentration of half-maximal effect; % of control where 0% means no effect; nearly all actives have a fitted effect of over 60% in size
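Reporter derepression read as number of fluorescent GFP-positive objects, 20-120 um in size, counted by laser-scanning cytometer. Mouse LDR line with an epigenetically silenced CMV-GFP locus; compound incubation 30 h, 37 C.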
IL-2 act: qHTS of IL-2 Activators | 360,000 tested, 0.065% active | activation, % (series mostly up to about 46 µM) | IL-2 activation reporter assay, cell-based qHTS; stimulated with anti-CD3/CD4/CD28 beads; in transgenic mouse T cells; in the data active = activation above about 50%; inconclusive = mostly about 30% to 49%; note: 0% is about no effect
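Using fluorescent plate cytometry, EGFP and DsRed are detected in transgenic mouse T cells stimulated 18 h at 37 degrees C with antibody-coated beads after 60 min compound pretreatment.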
p53 reactivation: qHTS assay for re-activators of p53 using a Luc reporter; H1299 p53-A138V BP100-luciferase reporter, luminescence, 24 h; 320,000 tested, 0.063% active; Potency, µM (titrated, usually from 92.2 µM), inactives show at the top dose activity change, positive = activation, hits mostly activators; note: potency is the fitted concentration of half-maximal effect; % of control where 0% means no effect; nearly all actives have a fitted effect of over 45% in size
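p53-null H1299 cells stably carrying temperature-sensitive p53-A138V and a BP100-luciferase reporter were pinned with compounds (4-point, 1:5 series) and held 24 hrs at 37 deg C. Luminescence was read 10 min after detection reagent.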
uPA generation: qHTS for Inhibitors of Cell Surface uPA Generation; cell surface uPA generation assay, qHTS; Potency, µM (series often up to 38.3 µM), for the others: at the top dose activity change, negative = inhibition, actives largely listed as inhibitors; 330,000 tested, 0.31% active; AID 540303, 2011; active = well fitted inhibition curve with a large enough effect; inconclusive = small, poorly fitted or top-dose-only effect; inactive = no such curve, though single readings can be large or run the other way; tested in mouse RAW 264.7 cells; note: potency is the fitted concentration of half-maximal effect; % is set by controls: 0 for no effect and ±100 for the full control effect; nearly all actives have a fitted effect of over 55% in size
The depositor's hits bear a star; ? = inconclusive; · = no result shown; [ ] = dose if it differs, or a comment. Shown are actives, neighbours in structure and some others; about 0.62% of the full set was active somewhere. Unless noted, calls come from the whole dose curve; as a rule, active = well fitted curve in the direction sought with a large enough effect; inconclusive = small, poorly fitted or top-dose-only effect, or another doubt; inactive = no such curve, though single readings can be large; an effect the other way counts as inactive or inconclusive.

SMILES | PINK1 expr mod | miR-21 reporter | Epigenetic reg | IL-2 act | p53 reactivation | uPA generation
Cc1nn(C)c(C)c1N1C(=O)c2cccc3c(N)ccc(c23)C1=O | 1% | -34% | -4% | 8 | 1% | -3%
Cc1ccccc1CN1CCc2nnc(C(C)NC(=O)c3cc(F)ccc3F)n2CC1 (stereo not drawn) | 0% | · | · | · | · | ·
COc1cccc(/C=N/NC(=O)c2c(C)nc3ccc(Br)cn23)c1O | 1% | 17% | 0% | -1 | ? | 4.5µM*
S=C(Nc1ccc2c(c1)OCO2)N1CCN(Cc2ccco2)CC1 | 2% | -7% | 0% | 1 | 0% | 4.5µM*
COc1ccc(/C=C2\Oc3ccccc3C2=O)cc1 | 0% | · | · | 0 | 5% | 7.1µM*
CC1CN(CC(=O)NCC2(N3CCOCC3)CCCC2)Cc2cc(Cl)ccc2O1 (stereo not drawn) | 0% | · | · | · | · | ·
CC(C)c1c(C(=O)N2CCCCC2c2cccnc2)cnn1-c1nccc(-c2cccs2)n1 (stereo not drawn) | 0% | · | · | · | · | ·
O=C(c1cnn2cccnc12)N1CCOc2ccc(C(O)C(c3ccccc3)c3ccccc3)cc2C1 (stereo not drawn) | 1% | · | · | · | · | ·
COc1ccc(F)c(CN2CCC3(CCC(CNC(=O)c4cc(C)nn4C)O3)CC2)c1 (stereo not drawn) | 1% | · | · | · | · | ·
CC(C)=NNC(=O)c1c(O)c2ccccc2[nH]c1=O | 40µM* | 4% | 0% | -1 | 12% | -11%
COc1ccc(NC(=O)CSc2ccc3c4c(cccc24)C(=O)c2ccccc2-3)cc1 | ? | -4% | ? | 184* | 6% | 4%
COc1ccc2c(c1)-c1nc(-n3ncc(C(=O)N(C)CC4CCCN(C)C4)c3C)ncc1CC2 (stereo not drawn) | 2% | · | · | · | · | ·
N#Cc1cc2c(nc1SCC(=O)Nc1nccs1)CCCCC2 | 1%[38.3 µM] | -25% | 0% | -4 | ? | ·
COc1ccc(NC(=O)NC(C)c2ccncc2)cc1OC (stereo not drawn) | 11µM* | -8% | 0% | -2 | -12% | 4%
Cc1ccc(Nc2n[nH]c(C)c2[N+](=O)[O-])cc1C | 3% | -44% | -1% | -2 | 22µM* | -1%
COC(=O)[C@@H]1CCCN1Cc1ccc2c(c1)CN(Cc1ccc3c(c1)CCO3)CCO2 | 2% | · | · | · | · | ·
COC(=O)c1c(OCC2CCCN(C)C2)cc(=O)n2c1CCN(Cc1ccc(OC)c(O)c1)CC2 (stereo not drawn) | 0% | · | · | · | · | ·
c1coc(-c2ccccc2CN2CCOc3ccc(CN4CCOCC4)cc3C2)c1 | 1% | · | · | · | · | ·
Cc1cc(C)nc(/N=C(\N)Nc2cccc(OCc3ccccc3)c2)n1 | ? | ? | 1% | -1 | 4% | 7.1µM*
CCOc1ccc(NC(=S)NNc2ccnc3cc(Cl)ccc23)cc1 | ? | -3% | -1% | -1 | 5% | -12%
COc1ccc(C)cc1NC(=O)NC(C)c1ccncc1 (stereo not drawn) | 1% | 0% | 12% | 1 | 11% | -12%
Cc1cc(F)ccc1S(=O)(=O)Nc1ccccc1C(=O)Nc1ncn[nH]1 | 2% | -7% | -7% | 0 | 7% | 7%
O=[N+]([O-])c1ccc(N/N=C/c2c[nH]c3ccccc23)cc1 | -1% | -26% | 14µM* | 2 | 21% | -8%
NC1=NC(=O)/C(=C/c2ccc(-c3ccc(S(N)(=O)=O)cc3)o2)S1 | 32µM* | -4% | · | 3 | · | 8%
O=C(/C=C/c1ccccc1)CC(=O)c1ccccc1O | 4% | -33% | 2% | -1 | 26% | 8.9µM*
SMILES | PINK1 expr mod | miR-21 reporter | Epigenetic reg | IL-2 act | p53 reactivation | uPA generation
CC(C)CN(c1ccccc1)S(=O)(=O)c1nnc(NC(=O)C2CCCCC2)s1 | -1% | -47% | 28µM* | · | · | ·
CC1(C)CC(=O)C(C2C3=C(CC(C)(C)CC3=O)Oc3c(Br)cc(Br)cc32)=C(O)C1 (stereo not drawn) | 22µM* | -4% | · | 3 | 4% | 15%
c1ccc(Cn2nnnc2C(c2ccncc2)N2CCOCC2)cc1 (stereo not drawn) | · | -1% | -1% | -1 | -1% | 3%
CS(=O)(=O)Nc1ccc(-c2ccc(/C=C3\SC(N)=NC3=O)o2)cc1 | 28% | 11% | · | -1 | 11% | 16%
O=c1[nH]cnc2c1[nH]c(=S)n2C1O[C@@H](CO)[C@H](O)[C@@H]1O (stereo partly drawn) | 0% | · | · | · | · | ·
Cn1nnnc1Sc1ncnc2scc(-c3ccc(C(F)(F)F)cc3)c12 | -1% | · | · | -1 | -33% | ?
COc1cc2c3nnc(-c4ccc(F)cc4)c-3cn(Cc3ccc(C)cc3)c2cc1OC | ? | 0% | 6.3µM* | 349* | ? | 24%
Cc1ccc(S(=O)(=O)N2C[C@@H]3CCCC[C@@H]3[C@@H](C)[C@H]2c2cn(Cc3ccccc3)c3ncccc23)cc1 | 0% | · | · | 0 | ? | 10µM*
Cc1cccc(NCc2ccc(O)c3ncccc23)c1C | 16µM* | 29% | 10% | -1 | 6% | -19%
COc1ccc(-c2ccc(CCC(=O)O)n2-c2ccccc2OC)cc1 | 14% | 19% | · | 0 | · | 2.2µM*
NNc1nnc2c3cc(F)ccc3n(Cc3ccccc3)c2n1 | 32µM* | -7% | 1% | 7 | 7% | -3%
CC1(C)N=c2ccc([N+](=O)[O-])c(N)c2=[N+]1[O-] | -3% | 7% | 0% | -1 | 20% | 10µM*
Cc1ccc(F)cc1CNC(=O)c1sc2ncnc(NCC3CCCO3)c2c1C (stereo not drawn) | 1% | · | · | · | · | ·
COc1cccc(CNC(=O)c2c(OC)cc(=O)n3c2CCN(C(=O)c2ccc(C)s2)CC3)c1 | 1% | · | · | · | · | ·
COCCNC(=S)N/N=C(\C)c1ccc2cc(OC)ccc2c1 | 2% | -15% | 7.9µM* | 0 | 5% | -15%
O=C(CCNc1cc(Cl)cc(Cl)c1)c1cccs1 | · | -9% | -1% | -1 | 11% | 5%
Cc1cc(F)ccc1S(=O)(=O)Nc1ccccc1C(=O)Nc1ccccc1-c1nc2ccccc2[nH]1 | 45µM* | ? | -1% | -1 | 4% | -8%
CCOCc1cc(CN2CCN(c3cccc(Cl)c3)CC2)c(O)c2ncccc12 | 2% | 0% | 3.5µM* | · | · | ·
Cn1c(SCC(=O)NCc2ccco2)nnc1-c1ccc(NC(=O)c2ccccc2)cc1 | 0% | · | · | · | · | ·
CCOc1ccc(NC(=O)c2cc(=O)c3ccc(C)c(C)c3o2)cc1 | 2% | -6% | 20µM* | · | · | ·
